Assay outcomes as filed in PubChem.
An excerpt weighted towards active compounds, which were near 3.1% of everything screened.
TRAIL sens C8: caspase-8 TRAIL sensitization; AID 624354; inhibition (viability loss, TRAIL sensitization), % at 10 µM; hit rate 1% among 360,000; NB7+C8 cells + TRAIL, ATPlite viability luminescence;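 active means compounds causing at least 50% loss of cell viability in the single-dose screen, relative to plate controls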
HIF-2a inh: inhibitors of HIF-2a; 786-0 RCC cells HIF-2a reporter, luciferase luminescence, overnight; inhibition, % at 18.8 µM; hit rate 0.72% among 360,000; AID 624352;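 active means inhibition of the luminescence signal of 40% or more relative to plate controls, in a single-dose primary screen at 18.75 µM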
PPC-1+TRAIL kill: compounds killing PPC-1 cancer cells with TRAIL present (potentiator screen, no TRAIL-free arm) | PPC-1 cells + TRAIL, ATPLite viability luminescence | cell killing (% activity), % at 4 µM or 5 µM | hit rate 0.41% among 220,000;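 active means cell killing above 50% in the first pass at 4 µM, then a duplicate retest at 5 µM averaging 50% or more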;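 further: plate controls were cells with TRAIL plus DMSO for no effect and medium-only wells lacking cells for full effect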
Peg3 promoter: reduces Peg3 promoter-driven luciferase expression in HeLa. AID 588405. inhibition, % at 20 µM. hit rate 1.7% among 360,000. HeLa PEG-Prom luciferase reporter, luminescence, overnight;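 active means inhibition of at least 50% at 20 µM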
KKLEB cytotox: counter-screen for CF NF-kB inhibitors: cytotoxicity. activity change (cytotoxicity), % at 5 µM. hit rate 0.36% among 360,000. KKLEB CF airway cells viability, ATPlite luminescence, overnight; active compounds read low; cells stimulated with P. aeruginosa culture filtrate;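 active means corrected activity change at or below -50% at 5 µM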
CF NFkB block: inhibitors of cystic fibrosis induced NF-kB; KKLEB NF-kB-GFP reporter, PAF-induced, GFP fluorescence overnight; inhibition, % at 5 µM; hit rate 0.86% among 360,000; AID 588850;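 active means at least 50% inhibition at 5 µM, scaled per plate between neutral and stimulator controls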;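 further: PAF is a Pseudomonas aeruginosa culture filtrate used as stimulus; plate controls were PAF-stimulated DMSO wells for no effect and unstimulated DMSO wells for full effect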
Mdm2-MdmX confirm: Mdm2/MdmX (human) interaction inhibition, confirmed. shares compounds with HIF-2a inh. SaOS-2 split-luciferase Mdm2/MdmX complementation, luminescence. inhibition, % at 8 µM. hit rate 99% among 740. AID 504601;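 active means mean inhibition of the luminescence signal across two replicates at or above 26 percent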
HIF-2a inh conf: confirmation of HIF-2a inhibitors; AID 651580; hit rate 56% among 1,800; shares compounds with HIF-2a inh; 786-0 RCC cells, HIF-2a luciferase reporter luminescence, overnight; inhibition, % at 18.8 µM;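 active means mean inhibition across four replicates of at least 40 percent at the single tested concentration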
HIF-1a counter: HIF-1a inhibition counter-screen for HIF-2a hits | hit rate 72% among 1,800 | MiaPaCa-2 HIF-1a luciferase reporter, desferoxamine, overnight | shares compounds with HIF-2a inh | AID 651589 | inhibition, % at 18.8 µM;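 active means mean inhibition of the reporter signal across four replicates at the single tested dose of 50% or more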
* marks the source's active call; other numbers are inactive results; x = no result shown.

SMILES	TRAIL sens C8	HIF-2a inh	PPC-1+TRAIL kill	Peg3 promoter	KKLEB cytotox	CF NFkB block	HIF-2a inh conf	HIF-1a counter	others
COc1ccccc1N1CCN(CCS(=O)(=O)c2cc(Cl)ccc2Cl)CC1	-2	-3	x	6	2	-15	x	x
N/C(=N\OC(=O)c1ccccc1)c1ccncc1	2	-16	24	-12	-1	8	x	x
CC1CCC(C(C)C)C(OC(=O)Cn2c(-c3ccc(F)cc3)[n+](C)c3ccccc32)C1 (configuration not stated)	37	-6	23	62*	-54*	50	x	x	Mdm2-MdmX confirm=99*
Cc1ccc(CN2C(=O)C(C)Oc3ccc(C)cc32)cc1 (configuration not stated)	-2	10	x	-5	4	-22	x	x
COc1ccccc1NC(=S)N=Nc1c(O)[nH]c2ccc(Br)cc12	43	7	8	92*	-18	23	x	x	Mdm2-MdmX confirm=84*
COc1ccc(C(C(=O)NC2CCCC2)N(C(=O)c2ccoc2C)c2ccc(C)cc2)cc1 (configuration not stated)	8	-2	12	14	-10	6	x	x
O=c1[nH]c(/C=C/c2cccc3ccccc23)nc2ccccc12	-2	-173	-4	-42	2	-20	x	x
CC(C)(C)c1ccc(Oc2ccc(NC(=O)c3ccccc3C(=O)O)cn2)cc1	-1	56*	22	12	-12	10	51*	35
CC(C)N1CCC1(C)C(=O)Nc1ccc(-n2cccc2)cc1 (configuration not stated)	-19	-13	x	-11	-4	-11	x	x
Nc1[nH]n2c(=O)cc(-c3ccccc3)nc2c1N=Nc1ccc(S(N)(=O)=O)cc1	11	10	6	11	-7	-2	x	x
COc1cccc(C(=O)/C=C/c2ccc(OCC#N)c(OC)c2)c1	6	85*	8	107*	-28	12	42*	105*
CN(C)c1ncnc2c1ccn2C1OC(CO)C(O)C1O (configuration not stated)	78*	44*	x	8	-63*	36	34	27
O=C(O)CCC(=O)N1CCN(S(=O)(=O)c2ccc3ccccc3c2)CC1	1	7	x	13	3	-3	x	x
CSc1ccc(CN2CCC2(C)C(=O)NC2CCN(Cc3ccccc3)CC2)cc1 (configuration not stated)	7	14	x	2	-16	33	x	x
COC(=O)c1cccc(CN2C(=O)C(C)Sc3cc(Cl)ccc32)c1 (configuration not stated)	6	-91	x	-218	-25	22	x	x
O=C(NC1CCCCC1)C(c1cccnc1)N(C(=O)CCl)c1ccccc1Cl (configuration not stated)	15	30	0	30	-8	10	x	x	Mdm2-MdmX confirm=103*
O=C(Nc1cc2ccccc2oc1=O)c1ccccc1	55*	40*	48	54*	-8	-28	68*	63*
Cc1nc(-c2ccc(NC(=O)/C=C\C(=O)O)cc2)cs1	17	-15	7	19	16	-1	x	x
CCC(C)Sc1ccc([C@@H]2[C@@H]3C(=O)N(C)C(=O)[C@@H]3[C@]3(C(=O)OC)CCCCN23)cc1 (some centres not stated)	-3	-7	x	-2	-20	14	x	x
CCC(=O)Nc1cccc(C(=O)c2ccc(C)c(C)c2)c1	13	45*	0	-20	-7	-3	65*	15
O=C(C#Cc1ccccc1)c1cccc([N+](=O)[O-])c1	20	46*	10	106*	-17	59*	11	86*
Cc1ccc(/C=C2/SC(=S)N(CCCC(=O)Nc3ccc(O)cc3)C2=O)cc1	15	-8	7	-62	4	-10	x	x	Mdm2-MdmX confirm=101*
CCC(=O)N1CCN(c2ccccc2NC(=O)c2ccc([N+](=O)[O-])o2)CC1	12	1	x	14	-2	-4	x	x
COc1ccc(/C=C\C(=O)c2c(O)ccc3c(C)cc(=O)oc23)cc1OC	-5	55*	4	42	1	17	27	85*
O=[N+]([O-])c1cc(S(=O)(=O)C(F)(F)F)ccc1Sc1nc2ccccc2[nH]1	86*	93*	11	104*	-24	50*	69*	106*
SMILES	TRAIL sens C8	HIF-2a inh	PPC-1+TRAIL kill	Peg3 promoter	KKLEB cytotox	CF NFkB block	HIF-2a inh conf	HIF-1a counter	others
CCOC(=O)[C@H](C)N1[C@H](C)[C@H](c2ccccc2)Oc2ccc(Cl)cc2S1(=O)=O	11	13	x	6	5	2	x	x
O=C(CCCCC(=O)NN=Cc1ccc(Cl)cc1)NN=Cc1ccc(Cl)cc1	7	1	x	3	-9	0	x	x
CCC(=O)Nc1cccc(C(=O)c2ccccc2)c1	-12	-48	8	-9	10	-4	x	x
COc1ccc2c(c1)C1(Nc3ccccc3-c3nc4ccccc4n31)C(=O)N2C (configuration not stated)	3	14	23	0	3	-2	x	x	Mdm2-MdmX confirm=94*
O=C(COc1ccccc1C(=O)Nc1ccccc1)c1ccc(Br)cc1	4	-12	6	-13	-5	10	x	x
CCSc1nc(-c2ccccc2)nc(C(Cl)Cl)n1	-4	71*	x	102*	-15	14	61*	105*
COc1cc(/C=C/c2cc(C(F)(F)F)[nH]c(=O)n2)cc(OC)c1OC	-20	40*	5	25	24	-2	26	-3
COc1ccc(C=O)cc1OS(=O)(=O)c1ccc(NC(C)=O)cc1	-3	10	0	27	-18	19	x	x
CCOC(=O)C1(CCCc2ccccc2)CCN(C(=O)c2n[nH]c(CC)c2C)CC1	-2	-17	x	2	1	7	x	x
O=S(=O)(Cc1nnnn1-c1ccc(Br)cc1)c1ccccc1	-3	2	x	8	10	-14	x	x
COc1ccccc1-c1cc(C(F)(F)F)nc(S(=O)(=O)CCCC(=O)N2CCCCC2C)n1 (configuration not stated)	22	91*	-19	110*	-75*	92*	91*	107*
Cc1ccc(/C=C/C(O)=C2/C(=O)N(C)C3(C)CC2c2ccccc2O3)cc1 (configuration not stated)	13	83*	-6	39	-3	15	37	97*
